Compound activity as filed in PubChem.
Shown are actives, neighbours in structure and some others; about 3.3% of the full set was active somewhere.
AmpC detergent = AmpC beta-lactamase inhibition with detergent present. AID 485294. P00811. AmpC hydrolysis of nitrocefin, absorbance 480 nm, 0.01% Triton. 0.041% of 370,000 active. Potency, µM (highest dose often 114 µM), most hits filed as inhibitors; note: nearly all actives have a fitted effect of over 25% in size
Target sequence (P00811 whole entry, looked up): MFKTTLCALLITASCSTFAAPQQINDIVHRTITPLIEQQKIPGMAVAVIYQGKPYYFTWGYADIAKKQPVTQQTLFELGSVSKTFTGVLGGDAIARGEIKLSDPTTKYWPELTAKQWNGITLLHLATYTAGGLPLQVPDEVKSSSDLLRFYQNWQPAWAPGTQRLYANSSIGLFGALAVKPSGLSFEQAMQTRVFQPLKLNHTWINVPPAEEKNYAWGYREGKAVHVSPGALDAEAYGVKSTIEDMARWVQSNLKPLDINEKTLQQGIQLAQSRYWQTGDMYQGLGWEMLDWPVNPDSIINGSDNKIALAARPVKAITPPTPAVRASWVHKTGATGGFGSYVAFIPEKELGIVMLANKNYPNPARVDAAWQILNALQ
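AmpC (5.3 nM in the dispensed reagent) in 20 mM phosphate pH 7.0 with 0.01% (detergent screen) or 0.0001% Triton X-100 was preincubated with compounds for 15 min at room temperature. Nitrocefin was then added from an 800 uM solution, and hydrolysis was followed at 480 nm.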
AmpC inh no detg = inhibitors of E. coli AmpC beta-lactamase without detergent. P00811. AmpC nitrocefin hydrolysis, absorbance 480 nm, 0.0001% Triton. Potency, µM (highest dose often 57.1 µM), most hits filed as inhibitors. 0.52% of 330,000 active. AID 485341; note: nearly all actives have a fitted effect of over 20% in size
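AmpC (5.3 nM in the dispensed reagent) in 20 mM phosphate pH 7.0 with 0.01% (detergent screen) or 0.0001% Triton X-100 was preincubated with compounds for 15 min at room temperature. Nitrocefin was then added from an 800 uM solution, and hydrolysis was followed at 480 nm.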
Sm TGR block = blocks Schistosoma mansoni thioredoxin glutathione reductase. Potency, µM (series often up to 114 µM), usual class: inhibitors. purified TGR, DTNB reduction, TNB absorbance 405 nm. 3% of 360,000 active. AID 485364. Q962Y6; note: nearly all actives have a fitted effect of over 60% in size
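TGR 20 nM + NADPH 100 uM (dispensed conc.), cpd preinc 15 min RT; start with NADPH (500 uM addition) then DTNB (15 mM addition). Kinetic TNB absorbance, 405 nm filter. Four-parameter Hill fit across titration.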
Each line names hits and unclear results; the compound was inactive in the other large screens. Calls come from the whole dose curve; as a rule, active = well fitted curve in the direction sought with a large enough effect; inconclusive = small, poorly fitted or top-dose-only effect, or another doubt; inactive = no such curve, though single readings can be large; an effect the other way counts as inactive or inconclusive.

Cc1ccccc1NC(=O)Cn1c(=O)n(Cc2ccco2)c(=O)c2cccnc21	none (no result: AmpC inh no detg)
CCC1Sc2ccc(S(=O)(=O)CCC(=O)NCc3ccco3)cc2NC1=O (configuration not stated)	Sm TGR block 31.6µM
O=S(=O)(/N=C(\Sc1ccccc1)c1ccccc1)c1ccc(Cl)cc1	none
CN(C)CCN1C(=O)C(=O)/C(=C(/O)c2ccc3c(c2)OCCO3)C1c1ccccn1 (configuration not stated)	none
CC(=O)COc1nc2c(c(-c3ccco3)c1C#N)CCc1ccccc1-2	Sm TGR block 45µM
CCOc1nc2c(c(-c3cccs3)c1C#N)Cc1ccccc1-2	none
Cc1cc(C)nc(OC(=O)c2c(Cl)cc(Cl)cc2Cl)n1	none
O=C(Cn1c(-c2ccco2)nc2ccccc21)N1CCCCC1	Sm TGR block inconclusive
COc1ccc(NC(=O)C2=C(C)Nc3nc(SCc4ccc(C)cc4C)nn3C2c2cccc(OC)c2OC)cc1 (configuration not stated)	none (no result: AmpC inh no detg)
Cc1cc(C)n(CC(=O)Nc2ccc(F)c(F)c2)c(=O)c1C#N	none (no result: AmpC inh no detg)
CC(C)CCNC(=O)C1C2C=CC3(CN(Cc4ccccc4Cl)C(=O)C13)O2 (configuration not stated)	AmpC detergent inconclusive, AmpC inh no detg 8.9µM
CCN(CC)CCN(C(=O)CCS(=O)(=O)c1ccccc1)c1nc2cc(C)cc(C)c2s1	Sm TGR block inconclusive
COc1ccc(CNC(=O)c2cnc3sc(N4CCCCCC4)nn3c2=O)cc1	none (no result: AmpC inh no detg)
Cc1cccc(Cn2ncc(Cl)c(Cl)c2=O)c1	none
O=C(O)c1cc(-c2ccc(-c3c(-c4ccc5c(c4)OCO5)noc3-c3ccsc3)cc2)nc2ccccc12	none
COc1ccc(-c2cc(C(F)(F)F)n3ncc(-c4ccccc4)c3n2)cc1	none (no result: AmpC inh no detg)
CCOC(=O)c1cc2c(=O)n3ccccc3nc2n(Cc2ccco2)c1=NC(=O)c1cccnc1	Sm TGR block 22µM
COc1cccc(CNC(=O)Cn2c(=O)n3nc(-c4cccc(C)c4)nc3c3ccccc32)c1	none (no result: AmpC inh no detg)
N#C/C(=C\c1cc(Cl)c(OCc2ccc(Cl)cc2)c(Cl)c1)C(N)=O	none
COc1cccc(N2CCN(C(=O)CN3C(=O)COc4ccc(S(=O)(=O)N5CCC(C)CC5)cc43)CC2)c1	none (no result: AmpC inh no detg)
O=C(NC1CCCCC1)c1ccc2c(c1)N(Cc1ccccc1Cl)C(=O)c1ccccc1S2	none (no result: AmpC inh no detg)
Cc1ccc2nc(NCc3ccccc3Cl)c3nnnn3c2c1	none (no result: AmpC inh no detg)
CSc1ccc(CCNC(=O)Cn2nc(C)n3c(cc4sccc43)c2=O)cc1	none (no result: AmpC inh no detg)
CC(=O)c1ccc(C(=O)N(Cc2cccnc2)c2nc3c(C)c(C)ccc3s2)cc1	none (no result: AmpC inh no detg)
O=C(N/N=C/c1ccc(F)cc1)c1cc(-c2ccco2)nc2ccccc12	Sm TGR block 11.2µM
COc1ccccc1CCNC(=O)CSc1ccc(-c2ccco2)nn1	Sm TGR block 3.5µM
Cn1c(=O)c2c(-c3ccccc3Cl)n(-c3cc(Cl)ccc3O)cc2n(C)c1=O	Sm TGR block 13µM (no result: AmpC inh no detg)
O=C(CSc1nnc(-c2ccncc2)n1Cc1ccco1)c1ccc(Cl)cc1	Sm TGR block 0.89µM
CCOC(=O)COc1nc(-c2ccc(C)cc2)cc(-c2ccco2)c1C#N	none
Fc1ccccc1/C=N/n1cc(-c2ccccc2)[nH]c1=S	none
CCCCNC(=O)C1C2C=CC3(CN(Cc4ccccc4Cl)C(=O)C13)O2 (configuration not stated)	none
Cc1ccc2sc(N(CCCN(C)C)C(=O)CCS(=O)(=O)c3ccccc3)nc2c1C	Sm TGR block 7.1µM
COc1cccc(CNC(=O)CSc2ccc(-c3ccccn3)nn2)c1	none
Cc1ccccc1/C=C1\SC(=S)N(/N=C/c2cc([N+](=O)[O-])ccc2O)C1=O	AmpC inh no detg 28µM
CC(=O)Nc1ccc(S(=O)(=O)NCCc2csc3nc(-c4ccc(Cl)cc4)nn23)cc1	none (no result: AmpC inh no detg)
O=C(Nc1ccc(F)cc1)c1cc(S(=O)(=O)Nc2ccc(F)cc2)cs1	none
COc1ccc(N2CCN(C3C(=O)c4ccccc4N3C(C)=O)CC2)cc1 (configuration not stated)	none (no result: AmpC inh no detg)
Cc1ccc(NC(=O)OCc2ccccc2S(C)=O)cc1 (configuration not stated)	AmpC detergent inconclusive
CCCCN(CC)C(=O)c1ccc2c(c1)NC(=O)c1ccccc1S2	none (no result: AmpC inh no detg)
CC(C)(Oc1ccc(Cl)cc1)C(=O)Nc1nc2ccc(S(C)(=O)=O)cc2s1	none (no result: AmpC inh no detg)
COc1ccc2c(c1)c1c(c(=O)n(CCc3ccccc3)c(=O)n1Cc1cccc(F)c1)n2C	none (no result: AmpC inh no detg)
CCOC(=O)CN1CC23C=CC(O2)C(C(=O)Nc2ccc(C(C)=O)cc2)C3C1=O (configuration not stated)	AmpC detergent inconclusive, AmpC inh no detg 1.1µM
O=C1/C(=C\c2cccc(O)c2O)SC(=S)N1Cc1ccccc1	none
O=C(CN1C(=O)C2(SCC(=O)N2c2cccc(Cl)c2)c2ccccc21)NCCc1ccccc1 (configuration not stated)	none (no result: AmpC inh no detg)
CCN(CC)CCN(C(=O)CCS(=O)(=O)c1ccccc1)c1nc2cc(OC)c(OC)cc2s1	Sm TGR block 14µM
COC(=O)c1ccc(-n2c(/C=C\c3cccc(Br)c3)nc3ccccc3c2=O)cc1	none (no result: AmpC inh no detg)
O=C1/C(=C\c2cc([N+](=O)[O-])ccc2O)SC(=S)N1Cc1ccc(Cl)cc1	AmpC inh no detg 3.5µM
O=C(O)CSC1CC(=O)N(c2ccc(Cl)cc2)C1=O (configuration not stated)	none
Cc1ccc(N=Cc2cccc(O)c2O)c(C)c1	none
Nc1nc(-c2ccco2)c(-c2ccco2)s1	Sm TGR block 20µM
